From PubChem
The list is not random: actives were taken first. Their share in the collection is about 9.3%.
VACV mCherry inh = qHTS for Stage-Specific Inhibitors of Vaccinia Orthopoxvirus: mCherry Reporter Primary qHTS; Vaccinia virus mCherry reporter infection, fluorescence; Potency, µM (series often up to 36.5 µM), hits mostly inhibitors; 0.63% of 310,000 active; calls by dose curve; tested in A549 cells; note: nearly all actives have a fitted effect of over 35% in size
Vaccinia Venus = qHTS for Stage-Specific Inhibitors of Vaccinia Orthopoxvirus: Venus Reporter Primary qHTS; Vaccinia virus Venus reporter expression, fluorescence; Potency, µM (titrated, usually from 36.5 µM), hits mostly inhibitors; 0.46% of 330,000 active; calls by dose curve; tested in A549 cells; note: nearly all actives have a fitted effect of over 30% in size
Sm TGR inh = qHTS Assay for the Inhibitors of Schistosoma Mansoni Peroxiredoxins; Potency, µM (top dose mostly 114 µM), hits mostly inhibitors; Schistosoma mansoni thioredoxin glutathione reductase (TGR), Q962Y6; AID 485364, 2010; 3% of 360,000 active; purified TGR, DTNB reduction, TNB absorbance 405 nm; note: nearly all actives have a fitted effect of over 60% in size
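TGR 20 nM + NADPH 100 uM (dispensed conc.), cpd preinc 15 min RT; start with NADPH (500 uM addition) then DTNB (15 mM addition). Kinetic TNB absorbance, 405 nm filter. Four-parameter Hill fit across titration.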
FMDV inh = High Throughput Screening for Foot and Mouth Disease Virus Antivirals; 1.2% of 410,000 active; FMDV antiviral cell-based qHTS; Potency, µM (series often up to 57.9 µM), hits mostly inhibitors; calls by dose curve; tested in HEK293T cells; note: read-out not given here; nearly all actives have a fitted effect of over 45% in size
HCV inh = qHTS Assay for Inhibitors of Hepatitis C Virus (HCV). Huh7.5.1 HCVcc-Cre infection, luciferase reporter, 44 h. Potency, µM (doses to about 41.8 µM), hits mostly inhibitors. 3.4% of 340,000 active
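After 44 h co-culture of compound, cells and HCVcc-Cre (~0.5 moi), substrate is added for 15 min at room temperature and luciferase measured over 15 sec. Cells were seeded at 1,000/well and pre-cultured 4 h.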
HCMV antiviral = qHTS Assay for inhibitors of the human cytomegalovirus (HCMV); HFF cells, HCMV-luciferase reporter, 72 h; hits give low values; activity change, negative = inhibition, % at 57.5 µM; 4.5% of 410,000 active; in the data active = activity change below about -60%; inconclusive = no clear call, values can overlap the other calls; inactive = above about -39%
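Compounds were evaluated in HFFs infected with an HCMV luciferase reporter virus (MOI 1 PFU/cell). Luciferase in lysates collected 72 h post infection served as the replication measure.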
Each line names hits and unclear results; the compound was inactive in the other large screens; ! = not confirmed by another sample. Unless noted, calls come from the whole dose curve; as a rule, active = well fitted curve in the direction sought with a large enough effect; inconclusive = small, poorly fitted or top-dose-only effect, or another doubt; inactive = no such curve, though single readings can be large; an effect the other way counts as inactive or inconclusive.

Nc1nc(-c2ccco2)c(-c2ccco2)s1	VACV mCherry inh inconclusive, Sm TGR inh 20µM, HCV inh inconclusive
Nc1nccnc1C(=O)OCC(=O)C12CC3CC(CC(C3)C1)C2	none
O=c1[nH]c2ccccc2n1C1CCN(C(c2cccc3ccccc23)c2nnnn2-c2ccc3c(c2)OCCO3)CC1 (stereo unspecified)	FMDV inh inconclusive, HCMV antiviral -76 (no result: Sm TGR inh, HCV inh)
Cc1cc(NS(C)(=O)=O)c(=O)n(Cc2cccc(F)c2)c1	none (no result: VACV mCherry inh, Vaccinia Venus)
C/C(=N\NC(=O)c1cccc(N/N=C(\C)c2ccccc2)c1)c1ccccc1	HCV inh inconclusive
COc1ccccc1NCC(=O)N/N=C/c1cccnc1	none (no result: HCV inh)
O=C(Nc1ccc(F)cc1)N1CCN(c2nc3ccccc3s2)CC1	Vaccinia Venus inconclusive, FMDV inh 28.2µM, HCV inh inconclusive, HCMV antiviral inconclusive (no result: VACV mCherry inh)
Cc1cccc(Oc2ccccc2NC(=O)CSCC(=O)Nc2cc(C)on2)c1	FMDV inh inconclusive, HCV inh inconclusive, HCMV antiviral inconclusive
O=C(Nc1ccc2nc(SCC(=O)N3CCOCC3)sc2c1)c1ccc(F)cc1	none (no result: HCV inh)
COc1ccc2c(CC(=O)Nc3nc(C)cs3)coc2c1	none
CN1C(=O)N(C)C(=O)C2(Cc3c(ccc4ccccc34)N(C)C2)C1=O	none (no result: VACV mCherry inh, Vaccinia Venus)
O=C1C2C3C=CC(C4CC34)C2C(=O)N1/N=C/c1ccc([N+](=O)[O-])o1 (stereo unspecified)	FMDV inh inconclusive, HCV inh 11µM, HCMV antiviral inconclusive
O=S(=O)(NC(=S)NC1CCCCC1)c1ccc(Cl)cc1	Sm TGR inh 13µM (no result: VACV mCherry inh, Vaccinia Venus)
Cc1ccc(C(=O)Nc2c(C)cc(-c3ccc(Cl)cc3)oc2=O)cc1	FMDV inh inconclusive, HCV inh inconclusive
Cc1ccc(NC(=S)/C(C#N)=C2/Nc3ccccc3S2)cc1	VACV mCherry inh inconclusive, Vaccinia Venus inconclusive, FMDV inh inconclusive, HCMV antiviral -79 (no result: Sm TGR inh, HCV inh)
CCN(CCCl)c1cc(CN(C)C)cc(NC(=O)c2ccc(C(=O)Nc3cc(CN(C)C)cc(N(CC)CCCl)c3)cc2)c1	VACV mCherry inh 1.3µM, Vaccinia Venus 2.8µM, FMDV inh inconclusive, HCV inh 1.4µM, HCMV antiviral -101 (no result: Sm TGR inh)
CCOc1ccccc1Nc1sc(C(=O)c2ccccc2)c(N)c1C(=O)Nc1ccc(F)cc1	none (no result: HCV inh)
COc1ccc(C=O)c(OC)c1	none
COc1ccc(Cl)cc1C(=O)NCCS(=O)(=O)N1CCN(c2ccccc2F)CC1	none (no result: VACV mCherry inh, Vaccinia Venus)
CCOC(=O)c1c(C)[nH]c(C)c1S(=O)(=O)N1CCOCC1	HCMV antiviral inconclusive (no result: VACV mCherry inh, Vaccinia Venus)
COc1ccc(S(=O)(=O)/N=C2/NC(=O)/C(=C/c3ccco3)S2)cc1	Sm TGR inh inconclusive
CN1CCN(C(=O)c2cc3c(s2)-c2ccccc2S(=O)(=O)C3)CC1	none
Cn1c(/C=C/c2ccc(Br)cc2)c([N+](=O)[O-])c(=O)n(C)c1=O	VACV mCherry inh 13µM, Vaccinia Venus inconclusive, Sm TGR inh inconclusive, FMDV inh 16µM, HCV inh inconclusive, HCMV antiviral -100
COc1ccc(-c2csc(C3=C(O)CN(CCCN4CCCC4=O)C3=N)n2)cc1OC	none
CN1C(=O)c2ccccc2Sc2ccc(NC(=O)N3CCCC3)cc21	none (no result: VACV mCherry inh)
CN1CCc2cccc3c2[C@H]1Cc1ccc(O)c(O)c1-3	FMDV inh inconclusive, HCV inh inconclusive, HCMV antiviral -66.3 (no result: Sm TGR inh)
N#Cc1c(N)sc(=S)c2c1CCCCC2	Sm TGR inh 7.94µM, HCMV antiviral inconclusive
CCOc1ccc(C2C3=C(Nc4nc(N)[nH]c(=O)c42)c2ccccc2C3=O)cc1 (stereo unspecified)	HCV inh inconclusive
O=C(CC1SC(=O)N(c2ccccc2)C1=O)Nc1ccc(Br)cc1 (stereo unspecified)	Sm TGR inh 3.2µM
Clc1cccc(Cl)c1Cn1cnc(=NCc2ccco2)c2[nH]cnc21	HCMV antiviral -71.0 (no result: VACV mCherry inh, Vaccinia Venus)
Cc1cccc(-c2nnc(C3CCN(S(=O)(=O)c4cccc(Cl)c4)CC3)o2)c1	HCMV antiviral -94 (no result: HCV inh)
COc1ccc(CNc2nc3nc(-c4ccccc4)cc(=O)n3[nH]2)cc1OC	none (no result: VACV mCherry inh)
CN1CCC(N(C)S(=O)(=O)c2ccc(NC(=O)COc3ccc(F)cc3)cc2)CC1	none
CCCCc1ccc(/C=C2\C(=O)c3ccccc3C(O)=C2C(=O)OCC)cc1	Sm TGR inh 11µM, HCV inh inconclusive (no result: VACV mCherry inh, Vaccinia Venus, FMDV inh, HCMV antiviral)
O=C1c2ccc(-c3nc4ccccc4o3)cc2C(=O)N1Cc1ccccc1	HCMV antiviral -105 (no result: Sm TGR inh)
CC(=O)OC1CCC2C3CCC4=CC(=O)CCC4(C)C3CCC2(C)[C@]1(C)O (stereo partly specified)	FMDV inh inconclusive (no result: VACV mCherry inh, Vaccinia Venus, Sm TGR inh, HCV inh)
CCOC(=O)c1[nH]c2c(c1C)C(=O)CC(c1ccc(OC)c(OC)c1)C2 (stereo unspecified)	HCV inh inconclusive (no result: VACV mCherry inh)
COc1ccc2c(c1)C(C)=CC(C)(C)N2S(=O)(=O)c1ccc(Br)cc1	HCV inh inconclusive, HCMV antiviral -80
CCOC(=O)c1c(NC(=O)C2=C(C)NC(=S)NC2c2ccc(F)cc2)sc(C)c1C (stereo unspecified)	HCV inh 8.91µM (no result: VACV mCherry inh, Vaccinia Venus)
Cc1nc2ccccn2c1C(=O)CSc1ccccc1Cl	Vaccinia Venus inconclusive, FMDV inh 25.1µM, HCV inh inconclusive, HCMV antiviral -65.7 (no result: VACV mCherry inh)
C/C(=N\NC(=O)c1c(C)nc2ccccn12)c1ccccc1F	none
COc1cccc(CNC(=O)C2CCCN(S(=O)(=O)c3cn(C)cn3)C2)c1 (stereo unspecified)	none (no result: HCV inh)
Cc1ccc([N+](=O)[O-])c(C(=O)Nc2cccnc2Cl)c1	none
Nc1nc(-c2ccco2)cs1	Sm TGR inh inconclusive (no result: VACV mCherry inh)
Cc1ccc2c(C)c3ccc4ccccc4c3c[n+]2c1	FMDV inh inconclusive, HCV inh 13µM, HCMV antiviral -95 (no result: Sm TGR inh)
CCN(CC)C1=N/C(=C\c2ccco2)C(=O)N1c1ccccc1	Sm TGR inh 44.7µM
